Experimental data published in PubChem BioAssay (NCATS).
Inconclusive results are not listed. Entries that show only a call come without a potency. Activity calls are given as the source filed them. Calls follow the shape of the dose curve; as a rule, active = well fitted curve in the direction sought with a large enough effect; inconclusive = small, poorly fitted or top-dose-only effect, or another doubt; inactive = no such curve, though single readings can be large; an effect the other way counts as inactive or inconclusive.

tested on: Zika virus NS2B-NS3 protease; test: Primary screen GU AMC qHTS for Zika virus inhibitors (AID 1347154); settings: Zika NS2B-NS3 unlinked protease, AMC fluorogenic substrate; series mostly up to 54.1 µM; also: nearly all actives have a fitted effect of over 70% in size
In short: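 Unlinked Zika NS2B hydrophilic domain–NS3 protease complex at 25 nM in 10 mM Tris-HCl pH 8.0, 0.01% Tween 20, with an AMC peptide substrate. Fluorescence change (340/450 nm) over 15 min at room temperature, normalized to controls, fitted to 4-parameter Hill.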

Row | SMILES | Potency
1 | c1ccc2[nH]c(-c3cscn3)nc2c1 | inactive
2 | COCCCOc1ccnc(CS(=O)c2nc3ccccc3[nH]2)c1C (centres undefined) | inactive
3 | Cc1nc2n(c(=O)c1CCN1CCC(c3noc4cc(F)ccc34)CC1)CCCC2 | inactive
4 | C[Se]CCC(N)C(=O)O (centres undefined) | inactive
5 | COc1cc(OC)c(C(=O)CCCN2CCCC2)c(OC)c1 | inactive
6 | NC(=O)Cc1cccc(C(=O)c2ccccc2)c1N | inactive
7 | O=C(NCCO[N+](=O)[O-])c1cccnc1 | inactive
8 | Cc1cc(=O)c2c(O)c3c(O)cc(=O)c4c3c3c(cc(O)c1c23)C(C)(C)C=4O | inactive
9 | NS(=O)(=O)c1cc(C(=O)O)c(NCc2ccco2)cc1Cl | inactive
10 | C[C@H](Cn1cnc2c(N)ncnc21)OCP(=O)(O)O | inactive
11 | O=c1oc2cc(O)ccc2s1 | inactive
12 | CCCCC(CC)COC(=O)C(C#N)=C(c1ccccc1)c1ccccc1 (centres undefined) | inactive
13 | CCCCCCCCCCCCCCCCCCCCCCO | inactive
14 | COc1cc(Nc2c(C#N)cnc3cc(OCCCN4CCN(C)CC4)c(OC)cc23)c(Cl)cc1Cl | inactive
15 | CCC1=C(C)CN(C(=O)NCCc2ccc(S(=O)(=O)NC(=O)NC3CCC(C)CC3)cc2)C1=O (centres undefined) | inactive
16 | CC(C)c1nc(CN(C)C(=O)N[C@H](C(=O)N[C@@H](Cc2ccccc2)C[C@H](O)[C@H](Cc2ccccc2)NC(=O)OCc2cncs2)C(C)C)cs1 | inactive
17 | CN(C)[C@@H](CCOc1cccc2ccccc12)c1ccccc1 | inactive
18 | O=C(O)c1cccc(-c2noc(-c3ccccc3F)n2)c1 | inactive
19 | CCCCN(CCCC)CCC(O)c1cc2c(Cl)cc(Cl)cc2c2cc(C(F)(F)F)ccc12 (centres undefined) | inactive

Row | SMILES | Potency
20 | O=C(OC1C[C@H]2CC[C@@H](C1)[N+]21CCCC1)C(O)(c1ccccc1)c1ccccc1 (some centres undefined) | inactive
21 | Cc1cccc(CN2CCN(C(c3ccccc3)c3ccc(Cl)cc3)CC2)c1 (centres undefined) | inactive
22 | OC(CN1CCN(c2cccc(Cl)c2)CC1)C(c1ccccc1)c1ccccc1 (centres undefined) | inactive
23 | O=P(O)(O)C(O)(Cn1ccnc1)P(=O)(O)O | inactive
24 | CCC(C)(Oc1ccc(C2(c3ccc(OC(C)(CC)C(=O)O)cc3)CCCCC2)cc1)C(=O)O (centres undefined) | inactive
25 | Cc1cc2c(s1)Nc1ccccc1N=C2N1CCN(C)CC1 | inactive
26 | CN(C)CCc1c[nH]c2ccc(Cn3cncn3)cc12 | inactive
27 | CCC[C@@H]1C[C@@H](C(=O)N[C@@H]([C@H]2O[C@H](SC)[C@H](O)[C@@H](O)[C@H]2O)[C@@H](C)O)N(C)C1 | inactive
28 | CC(=O)Nc1ccc(O)cc1 | inactive
29 | CC1=C(C(=O)O)N2C(=O)[C@@H](NC(=O)[C@H](N)C3=CCC=CC3)[C@H]2SC1 | inactive
30 | CN1CCC(=C2c3ccccc3CCc3sccc32)CC1 | inactive
31 | COc1ccc(C2(C#N)CCC(C(=O)O)CC2)cc1OC1CCCC1 (centres undefined) | inactive
32 | Cc1cccc(C)c1OCC(=O)N[C@@H](Cc1ccccc1)[C@@H](O)C[C@H](Cc1ccccc1)NC(=O)[C@H](C(C)C)N1CCCNC1=O | inactive
33 | COc1cc2c(N3CCN(C(=O)Nc4ccc(OC(C)C)cc4)CC3)ncnc2cc1OCCCN1CCCCC1 | inactive
34 | COC(=O)C1=C(C)NC(C)=C(C(=O)OCCCN2CCC(c3ccccc3)(c3ccccc3)CC2)C1c1cccc([N+](=O)[O-])c1 (centres undefined) | inactive
35 | Cc1nccn1CC1CCc2c(c3ccccc3n2C)C1=O (centres undefined) | inactive
36 | CCCS(=O)c1ccc2nc(NC(=O)OC)[nH]c2c1 (centres undefined) | inactive
37 | O=C(O)CCNC(=O)c1ccc(N=Nc2ccc(O)c(C(=O)O)c2)cc1 | inactive
38 | Cc1ncc([N+](=O)[O-])n1CC(C)O (centres undefined) | inactive

tested on: Zika virus NS2B-NS3 protease (unlinked complex); test: Primary screen GU Rhodamine qHTS for Zika virus inhibitors: Unlinked NS2B-NS3 protease assay (AID 1347159); settings: Recombinant ZIKV NS2B-NS3 protease, Rhodamine110 substrate fluorescence; series mostly up to 107 µM; also: nearly all actives have a fitted effect of over 60% in size; also: potency is read from the fitted curve at half-maximal effect
In short: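 Percent inhibition came from the 15-min rise in Rhodamine110 fluorescence (1.5 microM substrate, ~15% conversion), normalized to no-inhibitor and no-enzyme wells and Hill-fitted. Unlinked protease, 25 nM, pH 8.0 Tris buffer; compounds up to 114 microM, 15-min preincubation.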

Row | SMILES | Potency
39 | COCCCOc1ccnc(CS(=O)c2nc3ccccc3[nH]2)c1C (centres undefined) | inactive
40 | COc1cc(Nc2c(C#N)cnc3cc(OCCCN4CCN(C)CC4)c(OC)cc23)c(Cl)cc1Cl | inactive
41 | CC(C)c1nc(CN(C)C(=O)N[C@H](C(=O)N[C@@H](Cc2ccccc2)C[C@H](O)[C@H](Cc2ccccc2)NC(=O)OCc2cncs2)C(C)C)cs1 | inactive
42 | O=C(O)c1cccc(-c2noc(-c3ccccc3F)n2)c1 | inactive
43 | O=C(OC1C[C@H]2CC[C@@H](C1)[N+]21CCCC1)C(O)(c1ccccc1)c1ccccc1 (some centres undefined) | inactive
44 | OC(CN1CCN(c2cccc(Cl)c2)CC1)C(c1ccccc1)c1ccccc1 (centres undefined) | inactive
45 | CCC(C)(Oc1ccc(C2(c3ccc(OC(C)(CC)C(=O)O)cc3)CCCCC2)cc1)C(=O)O (centres undefined) | 31.6 µM (active)
46 | Cc1cc2c(s1)Nc1ccccc1N=C2N1CCN(C)CC1 | inactive
47 | COc1ccc(C2(C#N)CCC(C(=O)O)CC2)cc1OC1CCCC1 (centres undefined) | inactive
48 | COc1cc2c(N3CCN(C(=O)Nc4ccc(OC(C)C)cc4)CC3)ncnc2cc1OCCCN1CCCCC1 | inactive
49 | Cc1nccn1CC1CCc2c(c3ccccc3n2C)C1=O (centres undefined) | inactive
